Source: PMC4336329 (PLoS ONE, 2015)
In all, about 310,000 compounds went through this assay and about 14,000 (4.5%) showed an effect of 50% or more. Effects have a minus sign here. The sample holds strong results, similar compounds and a random draw of the others, so the mix is not that of the screen.

These molecules were tested against human ether-à-go-go-related gene (hERG) potassium channel (human, UniProt Q12809) (assay: primary screen, population patch clamp on CHO cells stably expressing hERG; higher = less effect of the substance).
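Also: peak tail current of the secondary pulse compared with the same well before compound.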

human ether-à-go-go-related gene (hERG) potassium channel, sequence (Q12809 whole entry, looked up): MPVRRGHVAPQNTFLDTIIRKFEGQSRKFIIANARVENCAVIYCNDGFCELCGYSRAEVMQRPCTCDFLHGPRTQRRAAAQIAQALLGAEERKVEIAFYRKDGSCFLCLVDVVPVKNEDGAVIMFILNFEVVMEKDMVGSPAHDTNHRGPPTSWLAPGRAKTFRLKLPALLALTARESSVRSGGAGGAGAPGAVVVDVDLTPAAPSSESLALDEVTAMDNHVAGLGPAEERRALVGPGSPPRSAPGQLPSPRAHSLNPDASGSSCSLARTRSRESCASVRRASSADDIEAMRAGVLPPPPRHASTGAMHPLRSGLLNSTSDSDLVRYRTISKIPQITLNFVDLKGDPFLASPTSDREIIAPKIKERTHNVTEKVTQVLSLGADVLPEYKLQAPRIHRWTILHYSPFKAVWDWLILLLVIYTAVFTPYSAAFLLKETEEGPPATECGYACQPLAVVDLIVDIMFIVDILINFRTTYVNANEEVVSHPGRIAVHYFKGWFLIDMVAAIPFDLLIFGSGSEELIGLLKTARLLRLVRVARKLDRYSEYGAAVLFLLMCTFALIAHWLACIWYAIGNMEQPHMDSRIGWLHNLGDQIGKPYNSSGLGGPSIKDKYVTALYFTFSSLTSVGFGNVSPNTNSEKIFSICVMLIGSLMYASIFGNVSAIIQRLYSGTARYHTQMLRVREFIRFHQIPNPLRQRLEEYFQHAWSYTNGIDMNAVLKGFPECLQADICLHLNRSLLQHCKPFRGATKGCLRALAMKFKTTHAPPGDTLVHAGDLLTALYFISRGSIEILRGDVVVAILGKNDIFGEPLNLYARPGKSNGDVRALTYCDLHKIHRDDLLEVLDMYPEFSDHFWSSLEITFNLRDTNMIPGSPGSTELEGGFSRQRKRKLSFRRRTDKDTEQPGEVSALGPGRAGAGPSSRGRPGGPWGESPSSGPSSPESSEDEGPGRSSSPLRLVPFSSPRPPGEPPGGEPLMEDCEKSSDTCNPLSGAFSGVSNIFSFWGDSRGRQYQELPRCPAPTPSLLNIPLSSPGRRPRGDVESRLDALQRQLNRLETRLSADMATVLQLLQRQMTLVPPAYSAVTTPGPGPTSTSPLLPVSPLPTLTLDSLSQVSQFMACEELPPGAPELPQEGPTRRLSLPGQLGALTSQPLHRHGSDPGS

| Structure (SMILES) | hERG current change (%, negative = inhibition) at 10uM [%] |
| --- | --- |
| COc1ccc(O)c(/C=N/NC(=O)c2ccc(OCc3cccc(Br)c3)cc2)c1 | 9.95 |
| O=C(NCc1ccco1)c1ccc2c(=O)n(Cc3ccco3)c(SCC(=O)N3CCCC3)nc2c1 | -76.4 |
| O=C(Nc1cccc(-c2ccc(F)cc2)c1)C1CCCN(Cc2cccnc2)C1 (centres unmarked) | -60.2 |
| O=C(Nc1cccc(O)c1)C1CC(c2c(F)cccc2Cl)=NO1 (centres unmarked) | -15.6 |
| C[C@@H]1O[C@@H](Oc2c(-c3cc(O)c(O)c(O)c3)oc3cc(O)cc(O)c3c2=O)[C@H](O)[C@H](O)[C@H]1O | 4 |
| Cc1ccc(-c2nnc(SCC(=O)N(C)C)nc2-c2ccc(C)cc2)cc1 | -67.9 |
| CCN(CC)CCCNc1nc2ccccc2c2nc(-c3ccncc3)nn12 | -56.6 |
| O=C(c1cc(COc2c(F)cccc2F)on1)N1CCC(c2ccncc2)CC1 | -38.5 |
| CSCC(=O)NC1CCCN(C2Cc3ccccc3C2)C1 (centres unmarked) | -5.38 |
| O=C1CCCCC1Oc1ccc2ccc(=O)oc2c1 (centres unmarked) | 19.6 |
| CCOCCCNC(=O)c1cc(C)nn1-c1ccccc1 | 11 |
| CCCCNS(=O)(=O)c1ccc2c(c1)oc(=O)n2CC(=O)OCC | 5.06 |
| CCOc1ccccc1CN1CCN(Cc2cn(C)nc2-c2ccccc2)CC1CCO (centres unmarked) | -65.6 |
| CCOC(=O)c1c(CN(CC)CC)n(-c2ccccc2)c2ccc(O)cc12 | -66.7 |
| CCCN(N=Nc1cccc([N+](=O)[O-])c1)c1cccc([N+](=O)[O-])c1 | 3.14 |
| Cc1cc(C)n(C(=O)COc2ccccc2C)n1 | -3.33 |
| CC(C)CNC(=O)/C=C/C=C/CCCC/C=C/c1ccc2c(c1)OCO2 | 20.7 |
| CCn1cc(CN2CCC(Oc3ccc(C(=O)N4CCCCC4)cc3)CC2)cn1 | -5.09 |
| Cc1nc(C)c(-c2csc(Nc3ccc(F)cc3)n2)s1 | -25.1 |
| CC(C)c1ccc(C(=O)NCCCN2CCN(CCCNC(=O)c3ccc(C(C)C)cc3)CC2)cc1 | -84.3 |
| CCCc1nc(N)c(C#N)c(-c2ccco2)c1CC | 14.3 |
| CCOC(=O)C1CCN(C(=O)C(C)Sc2ccc(Cl)cc2)CC1 (centres unmarked) | -27.9 |
| CC1CCN(CCNC(=O)c2ccc3c(=O)n(Cc4ccc(Cl)cc4)c(=S)[nH]c3c2)CC1 | -15.8 |

| Structure (SMILES) | hERG current change (%, negative = inhibition) at 10uM [%] |
| --- | --- |
| Cn1cc(CN2CCN(Cc3ccccc3)C(CCO)C2)c(-c2ccccc2)n1 (centres unmarked) | -37.9 |
| Cc1cccc(NC(=O)CSc2nnc(CNC(=O)c3ccco3)n2C)c1C | -17.3 |
| Cc1nc2cc(F)ccc2n1C1CCN(S(=O)(=O)c2ccccc2)CC1 | -48.6 |
| CC(C)C(OC(=O)c1nsc(Cl)c1Cl)C(=O)NC1CCCCC1 (centres unmarked) | -17.7 |
| CCCCc1nc(SCC(=O)N2CCCC2)c2c(=O)n(C)c(=O)n(C)c2n1 | -23 |
| C=C(C)CSc1nc2c(c(=O)[nH]c(=O)n2C)n1Cc1ccccc1 | -12.3 |
| CCN1CCN(S(=O)(=O)c2ccc(Cl)c(C(=O)N(C)Cc3cccc(Cl)c3Cl)c2)CC1 | -61.3 |
| Cc1ccc(-c2nn(C)c(=O)c3ccccc23)cc1S(=O)(=O)N1CCCC1 | -40.6 |
| CCOC(=O)c1cn(Cc2ccccc2)nc1-c1ccccc1 | -8.37 |
| Cc1ccc(NC(=O)CN2CCOCC2)cc1 | 14.1 |
| COc1cccc(OC)c1OCCNCCO | 21.5 |
| COc1ccc(CN2CCN(S(=O)(=O)c3ccc(F)cc3)CC2)c(OC)c1OC.O=C(O)C(=O)O | -23.4 |
| N#C/C(=N\Nc1ccccc1[N+](=O)[O-])C(=N)N1CCCCC1 | 33.8 |
| COc1ccc(C(=O)N2CCC(n3c(C)nc4cc(F)ccc43)CC2)cc1 | -73.4 |
| Cc1ccc2c(COC(=O)c3ccc(NC(=O)CC#N)cc3)cc(=O)oc2c1C | 3.63 |
| O=C(C1=C[C@H](c2coc3ccccc3c2=O)C[C@H](OCc2ccc(CO)cc2)O1)N1CCN(Cc2ccccc2)CC1 | -61.7 |
| CC1Cc2ccccc2N1c1ncnc2nc[nH]c12 (centres unmarked) | -6.58 |
| CC(C)(C)OC(=O)NCCCCCNC(=O)c1[nH]cnc1C(=O)NC1CCN(C(=O)OC(C)(C)C)CC1 | -78.1 |
| Cn1c(SCc2nc(-c3ccc(Br)cc3)no2)nnc1-c1ccco1 | -49.6 |
| O=C(NCc1ccccn1)Nc1cccc([N+](=O)[O-])c1 | 11.6 |
| Cc1ccc(S(=O)(=O)N2CCC(C(=O)NCCC3=CCCCC3)CC2)cc1C | -11.6 |
| O=C(c1ccccc1)c1ccccn1 | 2.58 |
| CCN(CC(=O)NCc1cccs1)C(=O)CCCOc1ccccc1 | -35.2 |

| Structure (SMILES) | hERG current change (%, negative = inhibition) at 10uM [%] |
| --- | --- |
| N#Cc1c(Cl)nc(SCc2ccccc2)nc1-c1ccccc1 | 8.45 |
| Cc1[nH]c2c(Cl)cccc2c(=O)c1CN1CCCC1 | -10.6 |
| Cc1cc(Cl)c2oc(C(=O)N3CCN(c4cccc(C)n4)CC3)c(C)c2c1 | 16.3 |
| COC(=O)N1CCN(c2ccc(OC)cc2)CC1 | 4.33 |
| CCOc1ccc2nc(N(CCCN(C)C)C(=O)c3ccc4c(c3)CCCC4)sc2c1.Cl | -14.1 |
| COc1cccc(C2=CC(c3ccc(N(C)C)cc3)n3ncnc3N2)c1 (centres unmarked) | -1.72 |
| CCOc1ccc(S(=O)(=O)N2CCN(C(=O)c3ccncc3)CC2)cc1 | 4.67 |
| O=C(CN1CCCC1)N/N=C/c1ccc(-c2cccc(Cl)c2)o1 | -62.2 |
| Cc1[nH][nH]c(=O)c1N=Nc1ccc(Cl)cc1 | 2.19 |
| CCCN1CCN(CC(=O)Nc2nc3ccccc3s2)CC1 | -49.9 |
| Cc1ccc(-n2c(-c3ccccc3)n[nH]c2=S)c(C)c1 | 7.9 |
| COc1ccc(NC(=O)C(=O)N/N=C\c2ccc(CNC(=O)C(=O)Nc3ccc(C)c(C)c3)o2)c(OC)c1 | 9.12 |
| COc1ccccc1C(=O)OCC(=O)Nc1ccc(OC(F)F)cc1 | -32.2 |
| CCOC(=O)C1=C(N)Oc2cc(C)[nH]c(=O)c2C1c1ccncc1 (centres unmarked) | 11.9 |
| Cn1nc(C(=O)NCCCN2CCCCC2)c2c1-c1ccccc1S(=O)(=O)C2 | -0.878 |
| CCOC(=O)c1cnc2ccc(C(=O)OC)cc2c1NCCCN1CCOCC1 | -60.5 |
| CC(C(=O)N1CCOCC1)N1C(=O)c2cccc3cccc(c23)C1=O (centres unmarked) | 16.6 |
| COc1ccc(C)cc1Nc1c2c(nc3ccccc13)CCC2 | -56.7 |
| CC(=O)Oc1ccc(/C=N/NC(=O)C2CCCN2S(=O)(=O)c2ccc(Cl)cc2)cc1 (centres unmarked) | -28.1 |
| C=CCNC(=S)/N=C/c1c(O)[nH]c(=O)[nH]c1=O | -52.8 |
| COc1ccc(S(=O)(=O)N(CC(=O)NCc2cccnc2)c2ccc(F)cc2)cc1OC | 4.62 |
| O=C(CN1C(=O)NC(Cc2c[nH]c3ccccc23)C1=O)Nc1ccc(F)c(F)c1F (centres unmarked) | -5.36 |
| COc1cccc(C2=CC(c3ccccc3)n3ncnc3N2)c1 (centres unmarked) | -2.39 |

| Structure (SMILES) | hERG current change (%, negative = inhibition) at 10uM [%] |
| --- | --- |
| Cc1ccc(NC(=O)N2CCCc3ccccc32)cc1 | -6.25 |
| COc1ccc(NC(=O)c2cc3ccccc3o2)cc1OC | -3.22 |
| Brc1ccc(-c2nn[nH]n2)cc1 | 11.2 |
| CC1CCN(S(=O)(=O)c2ccc3[nH]c(=O)[nH]c3c2)CC1 | -3.58 |
| COc1ccccc1S(=O)(=O)Cc1ccc(C(=O)N2CCN(c3ccccn3)CC2)o1 | -17.8 |
| O=C(Cc1cccs1)Nc1nnc(COc2ccccc2)s1 | 3.05 |
| COc1ccc(N2C(=O)C(OC(C)=O)C2c2ccc(C)cc2)cc1 (centres unmarked) | 17.3 |
| c1ccc(-n2cnc3cc(NCc4ccco4)ccc32)cc1 | -49.8 |
| Cc1ccccc1C(=O)NC(NC(=S)Nc1ccc(S(N)(=O)=O)cc1)C(Cl)(Cl)Cl (centres unmarked) | 19.3 |
| O=C(CSc1nc2[nH]ncc2c(=O)n1-c1ccccc1)c1ccc2c(c1)OCCO2 | -6.39 |
| COc1cccc(NC(=O)C(C)Sc2nnc(C3CC3)n2C2CC2)c1 (centres unmarked) | -67 |
| COc1ccc(N2CCc3c(C)nc4c(OC)cc(OC)cc4c32)c(OC)c1 | -75.3 |
| COc1ccc(-n2nc3c(N4CCC(C(=O)N5CCCCCC5)CC4)nnc(C)c3c2C)cc1 | -53.7 |
| Cc1ccc(NC(=O)c2cccc(C(F)(F)F)c2)cc1NC(=O)c1[nH]cnc1C(N)=O | -1.07 |
| O=C(c1cc(-c2ccc(Cl)cc2Cl)on1)N1CCN(C(=O)c2ccco2)CC1 | -70.2 |
| CN1CCN(C(=O)C2=C[C@H](c3coc4ccccc4c3=O)C[C@H](OCc3ccc(CO)cc3)O2)CC1 | -41.1 |
| O=C(Cn1c(=O)oc2ccccc21)c1ccccc1 | -5.11 |
| Cc1ccc(N2CN(CCC3=CCCCC3)CNC2=S)cc1 | 18 |
| CC(OC(=O)/C=C/c1ccco1)C(=O)Nc1cccc([N+](=O)[O-])c1 (centres unmarked) | 6.57 |
| CCc1cccc(NC(=O)COC(=O)c2cc([N+](=O)[O-])ccc2N2CCOCC2)c1 | -7.99 |
